GAA850 FXN act: FXN promoter activators, primary screen, cell-based, luciferase luminescence, HEK293 lucGAA850 | HEK293 lucGAA850 FXN promoter luciferase reporter, 24 h; percent of 10 µM SAHA response | activation, % at 6 µM | actives 0.56% (n = 360,000) | AID 540364, 2011;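 active = activation above the average of all compounds screened plus 3 SD, cutoff fixed separately per campaign, cut at about 7.5% in these data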
AHR activator: AHR activators, primary screen, cell-based, luminescence, luciferase reporter, human; Aryl hydrocarbon receptor (Homo sapiens), P35869; AHR-responsive luciferase reporter cells; activation, % at 5 µM; actives 2.5% (n = 320,000); AID 2796, 2010; in the data active = activation above about 47%
HSP90 inh: HSP90 inhibitors, primary screen, cell lysate, luminescence. inhibition, % at 5.6 µM. Heat shock protein HSP 90 (rabbit reticulocyte lysate; luciferase refolding). Rabbit reticulocyte lysate, luciferase refolding luminescence, 3 h. actives 0.91% (n = 290,000). AID 1789, 2009;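 active = inhibition above the screen-wide mean plus 3 SD, computed separately per campaign, cut at about 16% in these data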;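 note: inhibitors lower the luminescence because luciferase stays unfolded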
NR0B1 inh: DAX1 (NR0B1) inhibitors, primary screen, cell-based, HEK293, Gal4-DAX1, luciferase luminescence; actives 0.99% (n = 340,000); HEK293 Gal4-DAX1 luciferase reporter; inhibition, % at 6.75 µM;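 active = inhibition above the mean over all tested compounds plus 3 SD, cut at about 4.2% in these data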;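 note: inhibition shows as a rise in luminescence from relieved DAX1 repression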
Target sequence (P51843 207-470 limits assumed): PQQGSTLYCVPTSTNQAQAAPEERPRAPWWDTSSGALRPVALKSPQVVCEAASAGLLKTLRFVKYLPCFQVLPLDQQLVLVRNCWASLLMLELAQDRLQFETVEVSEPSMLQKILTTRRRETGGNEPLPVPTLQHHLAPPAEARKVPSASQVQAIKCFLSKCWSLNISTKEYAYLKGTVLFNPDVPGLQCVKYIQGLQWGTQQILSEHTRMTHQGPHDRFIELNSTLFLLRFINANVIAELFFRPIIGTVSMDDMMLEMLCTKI
HSF1 inh: HSF1 inhibitors in luciferase reporter cells, primary screen, cell-based, NIH3T3, luminescence | actives 0.77% (n = 300,000) | NIH3T3-HGL HSE-luciferase, MG132-induced, luminescence 8 h; hits give low values | activity change, negative = inhibition, % at 7.5 µM (by protocol);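 active = more than half of replicate wells show activity change below -50%, luminescence cut by over half; inconclusive = some wells, but at most half, below -50%; inactive = no replicate well below -50%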;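 note: luciferase reports HSF-1 transcriptional activity via heat shock element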
HSF-1 act: HSF-1 activators, primary screen, NIH3T3-HGL cells, MG132 stress, luminescence, single point | NIH3T3-HGL HSF-1 luciferase reporter, 8 h; 100% = twice DMSO control signal | activation, % at 9 µM | actives 1.7% (n = 300,000) | AID 504408, 2011;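 active = mean replicate activation of at least 50% with a set share of replicates each reaching 50%; inconclusive = only one of those two conditions met; inactive = mean below 50% and too few replicates reaching it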
GAA30 FXN cntr: GAA30 FXN promoter activators, confirmation, counter-screen for GAA850 frataxin promoter activator project, cell-based, luminescence, HEK293, lucGAA30, triplicate. actives 66% (n = 1,900). HEK293 lucGAA30 FXN promoter luciferase, 24 h; DMSO = 0%, 5 µM ipriflavone = 100%. activation, % at 6 µM. AID 588350, 2011. shares compounds with GAA850 FXN act;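 active = mean activation above the mean of solvent-only control wells plus 3 SD, cut at about 22% in these data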;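 note: counterscreen of GAA850 promoter hits where activity marks nonselective or luminescence artifacts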
FXN GAA850 conf: FXN GAA850 promoter activators in reporter cells, confirmation, cell-based, luminescence, HEK293 lucGAA850, triplicate. shares compounds with GAA850 FXN act. HEK293 lucGAA850 FXN promoter luciferase reporter, 24 h; 100% = activation by SAHA. activation, % at 6 µM. actives 86% (n = 1,900);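 active = mean activation above a set limit taken from the primary screen, cut at about 8% in these data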
Of the large screens only hits and unclear results are named; the others gave an inactive call (follow-up assays come after a bar, where shown). An excerpt weighted towards active compounds, which were near 5.9% of everything screened.

COc1ccc2cc3c(N)nn(C(=O)c4ccc(Cl)c([N+](=O)[O-])c4)c3nc2c1	none
O=C(COC(=O)C1(c2cccc(F)c2)CCCC1)NCc1cccs1	none
O=C(COc1ccc2ccc(=O)oc2c1)Nc1c(Cl)cccc1C(F)(F)F	none
COc1ccccc1CC1(C)C(=O)Nc2ccc(S(=O)(=O)NC3CCCCC3)cc21 (stereo not given)	GAA850 FXN act 9.1 (no result: AHR activator, HSP90 inh, NR0B1 inh, HSF1 inh, HSF-1 act) | GAA30 FXN cntr inactive | FXN GAA850 conf inactive
c1ccc2c(c1)ccc1[nH]c3c(c12)CCCC3	none (no result: AHR activator, HSP90 inh, HSF1 inh, HSF-1 act)
Cc1ccc(O)c(NC2=C(Cl)C(=O)N(Cc3ccccc3)C2=O)c1	GAA850 FXN act 8.1 (no result: AHR activator) | GAA30 FXN cntr inactive | FXN GAA850 conf 12.4
COc1ccccc1NC(=O)CC1C(=O)NCCN1C(=O)Nc1ccccc1 (stereo not given)	GAA850 FXN act 8.0 | GAA30 FXN cntr inactive | FXN GAA850 conf 8.0
COc1cc(-c2cnc3c(NC=O)cc(-c4ccc(N5CCN(C)CC5)cc4)cn23)cc(OC)c1OC	GAA850 FXN act 10.8 (no result: AHR activator, HSP90 inh, NR0B1 inh, HSF1 inh, HSF-1 act) | GAA30 FXN cntr 109.5 | FXN GAA850 conf 51.2
O=C(OCc1nnc(-c2ccccc2)o1)c1ccccc1	none
O=C(c1ccc2ccccc2c1O)N1CCCCC1	none (no result: AHR activator, HSP90 inh, HSF1 inh, HSF-1 act)
CCOC(=O)c1c(CSc2ccc(C)cc2)n(C)c2cc(Br)c(O)c(CN(C)C)c12	GAA850 FXN act 11 | GAA30 FXN cntr inactive | FXN GAA850 conf 15
COC(=O)/C(=C1/Oc2cc(C)oc(=O)c2S1)C(F)(F)F	GAA850 FXN act 13.4, HSF1 inh -78.9 | GAA30 FXN cntr inactive | FXN GAA850 conf 24.4
CCc1ccccc1Nc1nc(N)nc(CSCC(=O)Nc2ccc(C)c(C)c2)n1	GAA850 FXN act 12 | GAA30 FXN cntr 30 | FXN GAA850 conf 16
COc1ccc(Nc2nc(N)nc(CSC(=S)N3CCN(C)CC3)n2)cc1	none
COc1cccc2sc(N(C)c3ccccc3)nc12	GAA850 FXN act 7.7, HSF-1 act 63.6 | GAA30 FXN cntr 106.6 | FXN GAA850 conf 30.9
COC(=O)Nc1ccc(OCc2ccccc2)cc1	GAA850 FXN act 10.0 | GAA30 FXN cntr 89 | FXN GAA850 conf 32
COC(=O)c1[nH]c2cccc(C)c2c1NC(=O)CN1CCN(C(=O)c2ccco2)CC1	none
O=[N+]([O-])c1ccc(Cl)c(S(=O)(=O)NC2=NCCC2)c1	none (no result: AHR activator, HSP90 inh, HSF1 inh, HSF-1 act)
Cc1noc(C)c1NC(=O)N(C)C[C@@H]1Oc2c(NC(=O)c3ccncc3)cccc2C(=O)N([C@H](C)CO)C[C@@H]1C	none (no result: HSP90 inh, HSF1 inh, HSF-1 act)
O=C(NCCc1ccc(F)cc1)c1coc(=O)c(Br)c1	GAA850 FXN act 10 | GAA30 FXN cntr inactive | FXN GAA850 conf 17
C=CCn1c(=O)[nH]c(=O)c2c(N)c(C(=O)c3ccc(OC)cc3)sc21	none (no result: AHR activator, HSP90 inh, HSF1 inh, HSF-1 act)
Cc1ccc(NCC(=O)Nc2ccc(Br)cc2)cc1C	none
C[C@@]12C(=O)N(CCc3c[nH]c4ccccc34)CC(=O)N1[C@H]1c3ccccc3OC[C@@H]1[C@@H]2c1ccccc1	GAA850 FXN act 7.7 (no result: HSP90 inh, HSF1 inh, HSF-1 act) | GAA30 FXN cntr inactive | FXN GAA850 conf 8.5
CCOc1ccccc1NC(=O)c1nc[nH]c1C(=O)Nc1ccccc1OCC	none
CC(C)(C)n1nnnc1C(c1cccnc1)N(Cc1ccccc1)Cc1ccco1 (stereo not given)	GAA850 FXN act 7.9 | GAA30 FXN cntr inactive | FXN GAA850 conf 9.0
COc1ccc(NC(=O)C/C(C)=N/NC(=O)C2CCCCC2)c([N+](=O)[O-])c1	none
Oc1sc(C=Nc2ccc(F)cc2)c2ccccc12	none
O=C(NCCc1csc(-c2cccnc2)n1)c1cccs1	none
O=C(NNC(=S)Nc1ccccc1)c1cccs1	GAA850 FXN act 8.3 | GAA30 FXN cntr 74 | FXN GAA850 conf 29
CC(=O)Nc1ccc2c(c1)Cc1c-2cc(Br)c(N)c1Br	GAA850 FXN act 7.6 (no result: AHR activator, HSP90 inh, HSF1 inh, HSF-1 act) | GAA30 FXN cntr 63 | FXN GAA850 conf 28
CC1(Cc2ccc(F)cc2)C(=O)Nc2ccc(S(=O)(=O)NC3CCCCC3)cc21 (stereo not given)	GAA850 FXN act 9.7 (no result: AHR activator, HSP90 inh, NR0B1 inh, HSF1 inh, HSF-1 act) | GAA30 FXN cntr inactive | FXN GAA850 conf inactive
CN(c1ccc(C(=O)Nc2ccc3c(c2)OCCO3)cc1)S(C)(=O)=O	GAA850 FXN act 9.2 | GAA30 FXN cntr 93 | FXN GAA850 conf 29
COc1cccc(-c2ccc(SCc3ccccn3)nn2)c1	GAA850 FXN act 8.7 | GAA30 FXN cntr 110 | FXN GAA850 conf 36
COc1cccc(/C=N/Nc2ccc([N+](=O)[O-])cc2)c1O	GAA850 FXN act 8.1, HSF-1 act inconclusive | GAA30 FXN cntr 106 | FXN GAA850 conf 35
O=C1NCCN1Cc1ccc(F)cc1	none
COc1cccc(NC(=O)NNC(=O)C(C)Oc2ccc3ccccc3c2)c1 (stereo not given)	none (no result: AHR activator)
O=C(Nc1ccccc1Cl)c1ccccc1CC(O)(c1ccccc1)c1ccccc1	GAA850 FXN act 14 (no result: AHR activator, HSP90 inh, HSF1 inh, HSF-1 act) | GAA30 FXN cntr inactive | FXN GAA850 conf 12
COc1ccc(C2CCc3cc(OC)c(OC)cc3C2NC=O)cc1OC (stereo not given)	none (no result: AHR activator, HSP90 inh, HSF1 inh, HSF-1 act)
Nc1ccccc1C#CC(=O)c1ccccc1	GAA850 FXN act 14, HSF-1 act 84 | GAA30 FXN cntr inactive | FXN GAA850 conf inactive
Cn1c(NCc2ccccc2F)nc2cc(-c3cccc(C(F)(F)F)c3)sc2c1=O	none (no result: AHR activator, HSP90 inh, NR0B1 inh, HSF1 inh, HSF-1 act)
Cc1ccc2c(COC(=O)c3ccccc3Cl)cc(=O)oc2c1	GAA850 FXN act 8.5, HSF-1 act 101 | GAA30 FXN cntr 126 | FXN GAA850 conf 42
COc1ccc(C(=O)c2ccccc2CN2C(=O)c3ccccc3C2=O)cc1	none (no result: AHR activator, HSP90 inh, HSF1 inh, HSF-1 act)
O=C(C#Cc1ccccc1)c1ccco1	GAA850 FXN act 12.5, HSF1 inh -95.9 | GAA30 FXN cntr inactive | FXN GAA850 conf inactive
O=C(NC1=NN(c2ccccc2)CC1)Nc1ccccc1F	GAA850 FXN act 8.5 | GAA30 FXN cntr 45.5 | FXN GAA850 conf 18.2
Cc1cc(Br)c2c(c1)/C(=C/C(=O)c1cccs1)C(=O)N2	GAA850 FXN act 9.7 | GAA30 FXN cntr inactive | FXN GAA850 conf 22

Screens from PubChem BioAssay.
